# In PubChem BioAssay (NCATS):
# Results filed as inconclusive are left out. Where a call stands in place of a potency, no number is given. A structure can be active in one record and inactive in another. The source made the active and inactive calls. The call rests on the fitted dose curve; in most records, active means well fitted inhibition curve with a large enough effect; inconclusive means small, poorly fitted or top-dose-only effect; inactive means flat fitted curve, though single readings scatter.
# Assay: P-glycoprotein substrates identified in KB-8-5-11 adenocarcinoma cell line, qHTS therapeutic library screen (AID 1346987); further: nearly all actives have a fitted effect of over 65% in size
# Settings: KB-8-5-11 (P-gp overexpressing) viability, CellTiter-Glo, 72 h; series mostly up to 44.5 µM
# How it was run: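 Compounds are pinned in dose-response onto KB-8-5-11 cells (500 cells/well, colchicine-free medium) and left 72 h at 37 degree C. CellTiter-Glo luminescence then yields AC50 values.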
# Potency means the concentration at half of the fitted maximal effect.
row,Structure (SMILES),Potency
1,CC(C)[C@@H](CN1CC[C@@](C)(c2cccc(O)c2)[C@@H](C)C1)NC(=O)[C@H]1Cc2ccc(O)cc2CN1,inactive
2,CC(C)(O)[C@H]1O[C@H]2CC[C@@]3(C)[C@@](O)(CC[C@H]4Cc5c([nH]c6ccccc56)[C@@]43C)C2=CC1=O,inactive
3,CC[N+](C)(CC)CCOC(=O)C(O)(c1ccccc1)c1ccccc1,inactive
4,COC(=O)C12C(=O)C(C)(O)C(=O)C1(C)C(C)=CC1C34CCC(OC3=O)C(C)(CO)C4CCC12C (configuration not stated),inactive
5,CCCN1CCO[C@H]2c3cc(O)ccc3OC[C@@H]21,inactive
6,CCC(C)(S(=O)(=O)CC)S(=O)(=O)CC,inactive
7,CN1C(=O)c2ccccc2NC(=O)[C@]12O[C@@H]2c1ccccc1,inactive
8,N#C[C@@H](O[C@@H]1O[C@H](CO[C@@H]2O[C@H](CO)[C@@H](O)[C@H](O)[C@H]2O)[C@@H](O)[C@H](O)[C@H]1O)c1ccccc1,inactive
9,ClC1=C(Cl)[C@]2(Cl)[C@@H]3[C@H]4C[C@H]([C@@H]5O[C@H]45)[C@@H]3[C@@]1(Cl)C2(Cl)Cl,inactive
10,C[C@]12CC[C@H](O)C[C@H]1CC[C@@H]1[C@@H]2CC[C@]2(C)[C@@H](c3ccc(=O)oc3)C[C@H]3O[C@]132,1.84 µM (active)
11,O=C(OCCN1CCCCC1)C(O)(c1ccccc1)c1ccccc1,inactive
12,CCN1C[C@]2(COC)[C@H](O)C[C@H](OC)[C@]34[C@@H]5C[C@]6(O)[C@H](OC(=O)c7ccccc7)[C@@H]5[C@@](O)([C@H]([C@H](OC)[C@H]23)[C@@H]14)[C@@H](O)[C@@H]6OC,inactive
13,CN(C)CCc1c[nH]c2ccc(CN3CCN(C)S3(=O)=O)cc12,inactive
14,CC(C)CCC(=O)O[C@H]1CC[C@H]2[C@@H]3CCC4=CC(=O)CC[C@]4(C)[C@H]3CC[C@]12C,7.31 µM (active)
15,CCCC(C)C1(CC)C(=O)NC(=O)NC1=O (configuration not stated),inactive
16,[Cl-].[Cl-].[Hg+2],3.66 µM (active)
17,CC1CCC(C(C)C)C(OC(=O)c2ccccc2N)C1 (configuration not stated),inactive
18,CN[C@H]1[C@H](O)[C@H](O[C@@H]2[C@@H](O)[C@H](O[C@H]3O[C@H]([C@H](C)O)[C@@H](O)[C@H](O)[C@H]3N)[C@@H](N)C[C@H]2N)OC[C@@]1(C)O,inactive
19,O=C1OC2(c3cc(Br)c(O)cc3Oc3c2cc(Br)c(O)[c]3[Hg])c2ccccc21 (configuration not stated),inactive
20,COc1cc2c(cc1OC)[C@@]13CCN4CC5=CCO[C@H]6CC(=O)N2[C@H]1[C@H]6[C@H]5C[C@H]43,inactive
21,CC(C)CCON=O,inactive
22,COC(=O)C1(C)CCC(O)C2(C)c3c(O)cc(C(C)C)cc3C(O)C(OC(C)=O)C12 (configuration not stated),inactive
23,CC[C@H]1[C@@H]2C[C@H]3[C@@H]4N(C)c5ccccc5[C@]45C[C@@H](C2[C@H]5O)N3[C@@H]1O (some centres not stated),inactive
24,C[N+]1([O-])[C@@H]2CC(OC(=O)[C@H](CO)c3ccccc3)C[C@H]1[C@@H]1O[C@@H]12 (some centres not stated),inactive
25,COC1CC(OC2CCC3(C)C(CCC4C3CCC3(C)C(C5=CC(=O)OC5)C(OC(C)=O)CC43O)C2)OC(C)C1OC1OC(CO)C(O)C(O)C1O (configuration not stated),0.685 µM (active)
26,[O]=[Cr](=[O])([OH])[O][Cr](=[O])(=[O])[OH],23.1 µM (active) and inactive
27,NCC(O)c1cccc(O)c1 (configuration not stated),inactive
